# Source: PubChem BioAssay (Corson Lab, School of Medicine, Indiana University)
# FECH block: human FECH heme synthesis enzyme inhibition | P22830 | purified FECH, Ni-mesoporphyrin absorbance 550 nm | calls only at 10 µM (by protocol) | 3.3% of 20,000 active | AID 1671448;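 active = enzyme reaction rate more than 3 SD below the solvent-only control wells on the same plate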;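 note: lower slope than DMSO wells means FECH inhibition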
# Target sequence (P22830 whole entry, looked up): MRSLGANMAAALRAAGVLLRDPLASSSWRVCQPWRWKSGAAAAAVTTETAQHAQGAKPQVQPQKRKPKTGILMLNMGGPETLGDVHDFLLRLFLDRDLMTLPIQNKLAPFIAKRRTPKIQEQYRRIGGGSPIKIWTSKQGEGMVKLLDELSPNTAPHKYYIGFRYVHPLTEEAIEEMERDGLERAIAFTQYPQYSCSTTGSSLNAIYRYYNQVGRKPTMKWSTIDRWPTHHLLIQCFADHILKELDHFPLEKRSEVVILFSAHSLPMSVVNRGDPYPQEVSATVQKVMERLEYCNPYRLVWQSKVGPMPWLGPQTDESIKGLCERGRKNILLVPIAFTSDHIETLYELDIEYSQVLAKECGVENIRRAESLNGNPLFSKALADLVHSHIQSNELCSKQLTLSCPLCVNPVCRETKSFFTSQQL
# Numbers without * were called inactive; i = inactive; + = active, no number. The entries come from a sample that favours hits as a whole.
SMILES,FECH block
COc1cc(NC(=O)N2CCC(n3cnc4cccnc43)CC2)cc(OC)c1,i
COc1cccc(C(=O)N(Cc2nc3nc(C)cc(C)n3n2)c2ccc(Cl)cc2)c1,i
CCN(CC)S(=O)(=O)c1ccc2c(c1)nc(CN1CCN(S(=O)(=O)N(C)C)CC1)n2C,i
O=C(NCCN1N=C(c2ccccc2)CCC1=O)c1cccc2ccnn12,+
O=C(CN1c2ccc(F)cc2-c2ccccc2S1(=O)=O)NCCCn1ccnc1,i
O=C(CCC(=O)N1CCc2cc(S(=O)(=O)NC3CCCC3)ccc21)N1CCCCCC1,i
CCC(C(=O)N1CC(c2ccncc2)C1)N1Cc2ccccc2C1=O (stereo not given),i
CCc1cc(Sc2ccc(NC(=O)c3cccs3)cc2)n2ncnc2n1,i
O=C(Nc1ccccc1Cl)N1CCN(CCn2c(C(F)(F)F)nc3cccnc32)CC1,i
CCC(=O)Nc1ccccc1-c1nnc(SCC(=O)Nc2cc(C)cc(C)c2)[nH]c1=O,+
COc1ccc(N2C(=O)CCS2(=O)=O)cc1S(=O)(=O)N1CCN(c2ccccc2F)CC1,i
Cc1c(NC(=O)c2ccccc2-n2cncn2)cccc1C(=O)NC(C)(C)C,i
O=C(O)C1CC(=O)N(Cc2cnc3ccccc3c2)C1 (stereo not given),i
Cc1cc(C)n2nc(CN(C(=O)c3ccccc3F)c3ccccc3)nc2n1,i
O=C(CN1CCCN(Cc2ccccc2Cl)S1(=O)=O)Nc1ccccc1,i
CCc1cc(Sc2ccc(NC(=O)Nc3ccc(F)cc3F)cc2)n2ncnc2n1,i
COC(=O)CC1=CC(=O)N(CC(=O)Nc2ccc(Cl)cc2)c2ccccc2N1,i
Cn1cnnc1CCNC(=O)CC1C(=O)NCCN1Cc1cccc(F)c1 (stereo not given),i
CN(Cc1ncc[nH]1)C(=O)Cn1nnc(-c2ccccc2)n1,i
O=C(NCC1CCCCC1)c1nc[nH]c1C(=O)NCc1ccccc1,+
CCC(=O)Nc1ccccc1-c1nnc(SCC(=O)Nc2ccc(C)cc2C)[nH]c1=O,i
CN(Cc1ccon1)C(=O)[C@@H]1C[C@H](NC(=O)c2ccc(Cl)cc2)CN1C,i
CCN(C(=O)C1CCCN(c2ncnc3c2nc2n3CCCCC2)C1)c1ccccc1 (stereo not given),i
CC(=O)Nc1nc2n(n1)C(c1c(F)cccc1Cl)C=C(c1ccccc1)N2 (stereo not given),+
CC(C)(C)CNC(=O)c1nc[nH]c1C(=O)NCc1ccccc1,i
SMILES,FECH block
NS(=O)(=O)c1ccc(NC(=O)c2c(-c3ccccc3)c(-c3ccccc3)n[nH]c2=O)cc1,i
CN1CCN(C)C2(CCN(c3nccc(N4CCC(O)C4)n3)CC2)C1 (stereo not given),i
Cc1cc(C)cc(Nc2nc(NCc3ccc(F)cc3)nc3c2cnn3-c2ccccc2)c1,i
CCc1ccc(Cn2c(CNS(=O)(=O)c3ccc(CC)cc3)nc3cccnc32)cc1,i
Cc1ccc(NC(=O)c2ccccc2C)cc1OCc1cc(=O)n2cccc(C)c2n1,i
Clc1cccc(Nc2nc(NCC3CCCO3)nc3c2cnn3-c2ccccc2)c1 (stereo not given),i
Cc1ccc(S(=O)(=O)N2CCN(Cc3nc4cccnc4n3-c3cccc(C)c3)CC2)cc1,i
Cn1nnc(-c2ccc(C(=O)Nc3cnc4n3CCCC4)cc2)n1,+
Cc1cccnc1NCCNC(=O)c1cccc2ccnn12,i
Cc1ccc(Nc2cc(C(C)C)nc3nc(-c4cccnc4)nn23)cc1,i
COc1ccccc1CNC(=O)c1nc[nH]c1C(=O)NCc1ccccc1OC,+
Cc1cc(C)cc(NS(=O)(=O)c2cc(N3C(=O)CCS3(=O)=O)ccc2C)c1,i
CCc1ccccc1NCc1cc(=O)n2[nH]c(NCc3ccccc3Cl)nc2n1,+
CCCc1cc(=O)n2[nH]c(CNc3ccccc3Cl)nc2n1,i
Cc1cnc(CNC(=O)c2cccc(CC3CCNCC3)c2)cn1,i
CCOc1ccccc1Nc1cc(-c2ccc(C)cc2)nc(C)n1,i
Cc1cc(C)n(CCC(=O)N(C)Cc2noc(CC(C)C)n2)c(=O)n1,i
Cc1ccc(S(=O)(=O)NCc2nc3cccnc3n2C2CC2)c(C)c1,i
COc1ccccc1C(=O)Nc1cccc(NC(=O)C2CCCN(C)C2)c1 (stereo not given),i
Cc1ccc(-c2cc(C(=O)Nc3ccc(S(N)(=O)=O)cc3)no2)cc1,i
CN(C)Cc1nc(C(=O)N(C)C2Cc3ccccc3C2)cs1,i
O=C(CN1c2ccc(Br)cc2-c2ccccc2S1(=O)=O)NCC1CCCO1 (stereo not given),+
COc1ccc(-n2cnnc2CN2CCN(c3ccc(F)cc3)CC2)cc1,i
O=c1cc(CN2CCOCC2)nc2nc(NCc3ccccc3)[nH]n12,i
CC(C)c1ccc2c(c1)-c1ccccc1S(=O)(=O)N2CC(=O)NCc1ccccn1,+
SMILES,FECH block
COc1cccc(-c2cc(N3CCN(C(=O)Nc4ccc5c(c4)OCCO5)CC3)ncn2)c1,i
CCCC(=O)Nc1nc2n(n1)C(c1ccccc1Cl)C=C(c1ccccc1)N2 (stereo not given),i
NS(=O)(=O)c1ccc(NC(=O)CSc2nc3c(c(=O)[nH]2)CCCC3)cc1,+
COc1ccccc1CNC(=O)CN1c2ccc(Br)cc2-c2ccccc2S1(=O)=O,i
Cn1nc(C(=O)NCc2ccccc2)c2c1CCN(C(=O)c1ccccc1)C2,i
O=c1c(NC2CC2)c(-c2ccc3c(c2)CCCC3)c1=O,i
Clc1cccc(Nc2nc(N3CCC(Cc4ccccc4)CC3)nc3c2cnn3-c2ccccc2)c1,i
COc1ccc(CNc2nc3nc(CNc4ccc(C)cc4C)cc(=O)n3[nH]2)cc1,+
Cc1ccc(C(=O)Nc2nc3n(n2)C(c2ccccc2Cl)C=C(c2ccc(C)cc2)N3)cc1 (stereo not given),i
O=C(CN1CCN(Cc2ccccc2Cl)S1(=O)=O)Nc1ccc(F)cc1,i
Cc1ccc(NC(=O)CN2C(=O)c3cccnc3Sc3ccccc32)cc1F,+
COc1ccc(Cl)cc1NCc1cc(=O)n2[nH]c(-c3ccccc3C)nc2n1,i
OCCNc1nc(Nc2cccc(F)c2)c2cnn(-c3ccccc3)c2n1,i
COc1cccc(CCNS(=O)(=O)c2ccc(N3C(=O)CCS3(=O)=O)cc2)c1,i
CCc1c(C)nn(CC(=O)N[C@@H]2C[C@@H](C(=O)OC)N(C)C2)c1C,i
Cc1cccc2c(=O)n(CCN3CCCC(c4ccccc4)C3)cnc12 (stereo not given),i
CCCc1nc2nc[nH]n2c(=O)c1NC(=O)Nc1ccc(C)c(F)c1,i
CC(=O)N1c2ccc(S(=O)(=O)N3CCCCC3)cc2CC1C(=O)NCCCN1CCCC1 (stereo not given),i
O=c1cc(CN2CCc3[nH]nc(-c4ccc(Cl)cc4)c3C2)nc(C2CC2)[nH]1,i
Cc1ccc(NC(=O)CSc2cc(Oc3cc(C)cc(C)c3)ncn2)cc1,+
CCN(Cc1ccncc1)c1nc(C)nc2sccc12,i
CCC(=O)Nc1ccccc1-c1nnc(SCC(=O)Nc2cccc(C)c2C)[nH]c1=O,i
C=CCNc1nc(Nc2cccc(C)c2)c2cnn(-c3ccccc3)c2n1,i
Cc1cccc(N2CCN(c3ncc(NS(=O)(=O)c4cc(F)ccc4C)cc3C(=O)O)CC2C)c1 (stereo not given),+
COc1ccc(NCc2nc3nc(C)c(Cc4ccc(Cl)cc4)c(=O)n3[nH]2)cc1,+
O=C1CCC(=O)N1c1nc2n(n1)C(c1ccccc1Cl)C=C(c1ccc(Br)cc1)N2 (stereo not given),i
